# Reference: paper PMC7862700, “An all-to-all approach to the identification of sequence-specific readers for epigenetic DNA modifications on cytosine”
# What was measured:
# Assay in all cases: DAPPL (digital affinity profiling via proximity ligation, sequencing); 10 mM Tris-HCl pH 7.5, 50 mM NaCl, 1 mM DTT, 4% glycerol, room temperature, 30 min; GST-TFs on glutathione beads, 16-mer random dsDNA library, 0.1% formaldehyde crosslink after washing; high values mean tight binding
# [1] = molecular target: T1, FLI1 (Homo sapiens, UniProt Q01543 1-452); settings: protein: recombinant; tags: N-terminal GST; dsDNA, one strand shown
# T1 sequence: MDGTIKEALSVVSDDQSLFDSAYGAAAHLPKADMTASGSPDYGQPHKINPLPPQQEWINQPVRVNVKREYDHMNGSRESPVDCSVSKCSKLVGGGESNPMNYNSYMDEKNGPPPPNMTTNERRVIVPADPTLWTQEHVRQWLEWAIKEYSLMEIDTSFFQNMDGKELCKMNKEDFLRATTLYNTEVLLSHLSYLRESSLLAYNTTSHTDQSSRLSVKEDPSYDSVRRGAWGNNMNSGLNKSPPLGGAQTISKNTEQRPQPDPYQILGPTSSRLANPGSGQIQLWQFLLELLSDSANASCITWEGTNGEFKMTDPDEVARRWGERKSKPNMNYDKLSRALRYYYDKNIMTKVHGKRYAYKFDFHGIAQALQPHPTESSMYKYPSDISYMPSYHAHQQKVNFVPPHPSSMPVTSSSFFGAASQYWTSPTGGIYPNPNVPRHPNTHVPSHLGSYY
# Outline: (§1)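 Binding signal is given per hexamer as its read frequency for a factor divided by its frequency in the tag-only sample. GST-fused human transcription factors were expressed in yeast, captured on glutathione beads, barcoded with DNA and pooled with that sample, then incubated with 200 nmole of a 16-mer random double-stranded DNA library in Tris/NaCl/DTT/glycerol buffer for 30 min at room temperature. The pools were then washed, crosslinked, proximity-ligated, amplified by PCR and sequenced on an Illumina NextSeq500.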
# [2] = molecular target: T2, ELK1 (Homo sapiens, UniProt P19419 1-428); settings: protein: recombinant; tags: N-terminal GST; dsDNA, one strand shown
# T2 sequence: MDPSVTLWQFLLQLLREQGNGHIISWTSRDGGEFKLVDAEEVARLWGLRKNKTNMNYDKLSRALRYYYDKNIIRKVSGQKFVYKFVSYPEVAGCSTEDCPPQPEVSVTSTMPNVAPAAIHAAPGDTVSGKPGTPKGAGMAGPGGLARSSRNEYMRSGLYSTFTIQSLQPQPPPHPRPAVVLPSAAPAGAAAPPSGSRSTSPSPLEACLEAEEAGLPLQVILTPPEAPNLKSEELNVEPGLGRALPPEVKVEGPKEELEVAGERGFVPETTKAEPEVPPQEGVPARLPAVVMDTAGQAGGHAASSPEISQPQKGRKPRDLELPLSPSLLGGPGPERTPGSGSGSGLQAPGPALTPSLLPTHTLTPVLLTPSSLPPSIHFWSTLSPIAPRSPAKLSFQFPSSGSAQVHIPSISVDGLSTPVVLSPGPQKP
# Outline: as §1
# [3] = molecular target: T3, GABPA (Homo sapiens, UniProt Q06546 1-454); settings: protein: recombinant; tags: N-terminal GST; dsDNA, one strand shown
# T3 sequence: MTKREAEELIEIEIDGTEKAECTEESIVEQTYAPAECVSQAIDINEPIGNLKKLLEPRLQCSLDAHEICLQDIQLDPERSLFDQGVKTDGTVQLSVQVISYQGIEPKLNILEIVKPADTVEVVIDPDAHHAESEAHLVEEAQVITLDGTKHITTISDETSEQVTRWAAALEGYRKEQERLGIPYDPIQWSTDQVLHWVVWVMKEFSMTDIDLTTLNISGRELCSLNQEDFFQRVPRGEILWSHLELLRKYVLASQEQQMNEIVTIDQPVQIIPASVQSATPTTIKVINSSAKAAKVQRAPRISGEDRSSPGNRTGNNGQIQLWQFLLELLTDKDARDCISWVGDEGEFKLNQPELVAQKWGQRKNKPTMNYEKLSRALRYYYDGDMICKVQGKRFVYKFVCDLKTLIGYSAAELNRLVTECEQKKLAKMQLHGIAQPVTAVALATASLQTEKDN
# Outline: as §1
# [4] = molecular target: T4, ERG (Homo sapiens, UniProt P11308 1-479); settings: protein: recombinant; tags: N-terminal GST; dsDNA, one strand shown
# T4 sequence: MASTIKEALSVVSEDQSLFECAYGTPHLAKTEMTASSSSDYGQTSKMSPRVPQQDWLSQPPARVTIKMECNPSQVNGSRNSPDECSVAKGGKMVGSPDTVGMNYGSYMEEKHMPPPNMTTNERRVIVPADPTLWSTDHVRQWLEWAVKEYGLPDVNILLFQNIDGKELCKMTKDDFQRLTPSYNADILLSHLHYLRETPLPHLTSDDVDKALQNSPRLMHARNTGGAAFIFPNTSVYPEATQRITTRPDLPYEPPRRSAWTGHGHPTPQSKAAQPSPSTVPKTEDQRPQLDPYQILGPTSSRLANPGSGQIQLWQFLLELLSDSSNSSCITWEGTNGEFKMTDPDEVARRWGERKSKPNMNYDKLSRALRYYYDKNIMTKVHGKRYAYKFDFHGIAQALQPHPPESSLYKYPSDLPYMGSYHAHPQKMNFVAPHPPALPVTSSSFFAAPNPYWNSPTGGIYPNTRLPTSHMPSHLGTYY
# Outline: as §1
# [5] = molecular target: ELF1 (Homo sapiens, UniProt P32519 1-619); settings: protein: recombinant; tags: N-terminal GST; dsDNA, one strand shown
# Sequence of ELF1 (P32519 whole entry): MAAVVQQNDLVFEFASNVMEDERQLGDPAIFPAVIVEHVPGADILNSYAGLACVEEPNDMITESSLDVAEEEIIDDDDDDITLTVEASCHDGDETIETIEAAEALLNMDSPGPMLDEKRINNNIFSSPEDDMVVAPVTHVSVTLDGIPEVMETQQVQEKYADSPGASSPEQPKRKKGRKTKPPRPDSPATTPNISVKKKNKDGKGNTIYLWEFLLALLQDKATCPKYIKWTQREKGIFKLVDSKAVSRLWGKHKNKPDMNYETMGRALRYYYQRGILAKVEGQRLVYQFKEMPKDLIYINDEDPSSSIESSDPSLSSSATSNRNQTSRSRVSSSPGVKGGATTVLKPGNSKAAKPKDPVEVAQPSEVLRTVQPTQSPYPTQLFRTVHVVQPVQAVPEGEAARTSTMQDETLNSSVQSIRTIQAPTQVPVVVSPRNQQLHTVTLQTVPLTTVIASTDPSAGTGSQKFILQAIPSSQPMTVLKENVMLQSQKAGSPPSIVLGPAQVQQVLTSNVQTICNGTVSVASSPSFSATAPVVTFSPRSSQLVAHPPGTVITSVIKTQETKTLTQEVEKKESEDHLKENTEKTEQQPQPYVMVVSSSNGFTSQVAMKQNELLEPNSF
# Outline: as §1
# [6] = molecular target: T5, EHF (Homo sapiens, UniProt Q9NZC4 1-300); settings: protein: recombinant; tags: N-terminal GST; dsDNA, one strand shown
# T5 sequence: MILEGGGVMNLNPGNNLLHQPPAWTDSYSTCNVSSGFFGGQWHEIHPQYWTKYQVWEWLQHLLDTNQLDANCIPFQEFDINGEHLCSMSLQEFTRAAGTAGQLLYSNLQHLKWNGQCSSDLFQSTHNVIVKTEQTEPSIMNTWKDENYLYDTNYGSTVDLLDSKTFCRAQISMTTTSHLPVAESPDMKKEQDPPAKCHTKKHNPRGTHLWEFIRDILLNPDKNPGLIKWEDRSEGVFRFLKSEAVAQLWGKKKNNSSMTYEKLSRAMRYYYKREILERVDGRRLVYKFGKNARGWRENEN
# Outline: as §1
# [7] = molecular target: SPI1 (Homo sapiens, UniProt P17947 1-270); settings: protein: recombinant; tags: N-terminal GST; dsDNA, one strand shown
# Outline: as §1
# [8] = molecular target: SPIB (Homo sapiens, UniProt Q01892 1-262); settings: protein: recombinant; tags: N-terminal GST; dsDNA, one strand shown
# Sequence of SPIB (Q01892 whole entry): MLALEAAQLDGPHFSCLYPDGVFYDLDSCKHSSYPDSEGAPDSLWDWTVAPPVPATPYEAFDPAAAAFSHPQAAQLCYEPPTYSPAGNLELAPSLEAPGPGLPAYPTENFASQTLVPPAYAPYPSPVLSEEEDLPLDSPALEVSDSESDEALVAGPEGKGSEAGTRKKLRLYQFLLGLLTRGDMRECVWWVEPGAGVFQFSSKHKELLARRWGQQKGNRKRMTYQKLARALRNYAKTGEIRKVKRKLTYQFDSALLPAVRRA
# Outline: as §1
# [9] = molecular target: T6, ELK3 (Homo sapiens, UniProt P41970 1-407); settings: protein: recombinant; tags: N-terminal GST; dsDNA, one strand shown
# T6 sequence: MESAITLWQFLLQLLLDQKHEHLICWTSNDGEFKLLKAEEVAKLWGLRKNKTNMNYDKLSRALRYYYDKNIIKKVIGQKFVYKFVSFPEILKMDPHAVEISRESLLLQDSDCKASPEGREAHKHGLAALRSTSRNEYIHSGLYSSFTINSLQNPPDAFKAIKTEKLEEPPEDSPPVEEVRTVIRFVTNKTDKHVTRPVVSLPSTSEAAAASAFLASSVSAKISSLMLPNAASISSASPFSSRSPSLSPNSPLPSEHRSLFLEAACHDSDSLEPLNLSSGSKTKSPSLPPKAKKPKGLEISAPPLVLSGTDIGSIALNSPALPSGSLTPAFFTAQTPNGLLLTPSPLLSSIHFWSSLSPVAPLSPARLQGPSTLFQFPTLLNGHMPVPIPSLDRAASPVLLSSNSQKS
# Outline: as §1
# [10] = molecular target: T7, FEV (Homo sapiens, UniProt Q99581 1-238); settings: protein: recombinant; tags: N-terminal GST; dsDNA, one strand shown
# T7 sequence: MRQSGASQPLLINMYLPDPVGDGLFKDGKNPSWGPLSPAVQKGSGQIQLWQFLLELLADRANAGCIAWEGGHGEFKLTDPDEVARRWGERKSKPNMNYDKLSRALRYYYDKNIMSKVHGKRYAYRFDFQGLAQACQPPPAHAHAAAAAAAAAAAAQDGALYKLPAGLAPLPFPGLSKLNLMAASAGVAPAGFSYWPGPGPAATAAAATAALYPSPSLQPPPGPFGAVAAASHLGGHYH
# Outline: as §1
# [11] = molecular target: ETV5 (Homo sapiens, UniProt P41161 1-510); settings: protein: recombinant; tags: N-terminal GST; dsDNA, one strand shown
# Sequence of ETV5 (P41161 whole entry): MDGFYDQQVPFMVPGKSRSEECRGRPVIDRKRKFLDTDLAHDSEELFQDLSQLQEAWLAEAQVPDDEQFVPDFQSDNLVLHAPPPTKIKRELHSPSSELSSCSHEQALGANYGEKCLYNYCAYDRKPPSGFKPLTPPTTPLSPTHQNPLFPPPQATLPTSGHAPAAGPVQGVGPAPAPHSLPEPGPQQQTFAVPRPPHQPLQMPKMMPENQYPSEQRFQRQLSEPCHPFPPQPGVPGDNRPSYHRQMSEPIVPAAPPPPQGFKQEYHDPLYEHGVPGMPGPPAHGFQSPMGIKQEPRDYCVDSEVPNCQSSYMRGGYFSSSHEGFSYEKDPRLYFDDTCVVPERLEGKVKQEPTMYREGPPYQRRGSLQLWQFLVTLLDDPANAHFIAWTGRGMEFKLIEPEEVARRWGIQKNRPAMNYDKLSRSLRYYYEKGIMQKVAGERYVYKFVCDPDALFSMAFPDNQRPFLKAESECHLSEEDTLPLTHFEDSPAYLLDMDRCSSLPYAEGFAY
# Outline: as §1
# [12] = molecular target: HSF1 (Homo sapiens, UniProt Q00613 1-529); settings: protein: recombinant; tags: N-terminal GST; chain copies: 3; dsDNA, one strand shown
# Sequence of HSF1 (Q00613 whole entry): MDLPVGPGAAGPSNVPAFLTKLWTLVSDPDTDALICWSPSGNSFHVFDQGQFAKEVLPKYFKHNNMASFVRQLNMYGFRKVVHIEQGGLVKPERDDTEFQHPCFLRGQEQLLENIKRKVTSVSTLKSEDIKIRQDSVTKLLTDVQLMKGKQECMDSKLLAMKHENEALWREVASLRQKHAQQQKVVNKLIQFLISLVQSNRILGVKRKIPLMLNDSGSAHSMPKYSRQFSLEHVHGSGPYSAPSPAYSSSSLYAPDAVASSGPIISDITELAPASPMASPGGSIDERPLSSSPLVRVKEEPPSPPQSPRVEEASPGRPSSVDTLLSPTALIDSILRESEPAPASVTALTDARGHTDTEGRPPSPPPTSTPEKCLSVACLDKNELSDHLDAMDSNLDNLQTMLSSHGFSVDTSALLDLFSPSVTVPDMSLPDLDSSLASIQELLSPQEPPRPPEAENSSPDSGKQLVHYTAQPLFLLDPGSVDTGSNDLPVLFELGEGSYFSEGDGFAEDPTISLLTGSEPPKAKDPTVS
# Outline: as §1
# [13] = molecular target: T8, SPIC (Homo sapiens, UniProt Q8N5J4 1-248); settings: protein: recombinant; tags: N-terminal GST; dsDNA, one strand shown
# T8 sequence: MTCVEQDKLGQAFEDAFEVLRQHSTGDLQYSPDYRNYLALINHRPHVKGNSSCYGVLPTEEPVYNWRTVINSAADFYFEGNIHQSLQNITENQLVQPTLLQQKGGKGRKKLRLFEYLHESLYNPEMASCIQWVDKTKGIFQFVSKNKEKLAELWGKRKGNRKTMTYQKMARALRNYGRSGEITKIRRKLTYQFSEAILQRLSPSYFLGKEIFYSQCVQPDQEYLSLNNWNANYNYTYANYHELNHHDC
# Outline: as §1
# [14] = molecular target: ELF4 (Homo sapiens, UniProt Q99607 1-663); settings: protein: recombinant; tags: N-terminal GST; dsDNA, one strand shown
# Sequence of ELF4 (Q99607 whole entry): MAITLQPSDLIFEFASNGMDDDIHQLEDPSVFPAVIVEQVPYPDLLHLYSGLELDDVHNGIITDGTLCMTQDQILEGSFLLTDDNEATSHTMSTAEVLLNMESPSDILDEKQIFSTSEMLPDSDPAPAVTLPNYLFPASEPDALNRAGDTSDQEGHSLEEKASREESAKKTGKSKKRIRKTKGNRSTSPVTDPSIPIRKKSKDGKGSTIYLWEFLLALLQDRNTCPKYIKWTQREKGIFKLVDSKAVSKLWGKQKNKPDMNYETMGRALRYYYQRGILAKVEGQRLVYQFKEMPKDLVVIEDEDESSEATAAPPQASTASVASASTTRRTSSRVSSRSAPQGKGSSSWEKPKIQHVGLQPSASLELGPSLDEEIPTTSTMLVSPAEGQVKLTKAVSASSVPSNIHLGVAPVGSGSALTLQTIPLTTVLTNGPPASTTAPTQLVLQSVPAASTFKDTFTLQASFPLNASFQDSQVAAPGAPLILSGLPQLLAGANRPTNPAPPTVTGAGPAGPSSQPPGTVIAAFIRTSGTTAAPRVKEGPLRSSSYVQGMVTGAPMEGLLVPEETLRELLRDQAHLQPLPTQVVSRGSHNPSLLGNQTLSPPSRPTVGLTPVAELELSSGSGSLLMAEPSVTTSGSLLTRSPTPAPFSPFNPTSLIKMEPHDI
# Outline: as §1
# [15] = molecular target: T9, ELK4 (Homo sapiens, UniProt P28324-2 1-405); settings: protein: recombinant; tags: N-terminal GST; dsDNA, one strand shown
# T9 sequence: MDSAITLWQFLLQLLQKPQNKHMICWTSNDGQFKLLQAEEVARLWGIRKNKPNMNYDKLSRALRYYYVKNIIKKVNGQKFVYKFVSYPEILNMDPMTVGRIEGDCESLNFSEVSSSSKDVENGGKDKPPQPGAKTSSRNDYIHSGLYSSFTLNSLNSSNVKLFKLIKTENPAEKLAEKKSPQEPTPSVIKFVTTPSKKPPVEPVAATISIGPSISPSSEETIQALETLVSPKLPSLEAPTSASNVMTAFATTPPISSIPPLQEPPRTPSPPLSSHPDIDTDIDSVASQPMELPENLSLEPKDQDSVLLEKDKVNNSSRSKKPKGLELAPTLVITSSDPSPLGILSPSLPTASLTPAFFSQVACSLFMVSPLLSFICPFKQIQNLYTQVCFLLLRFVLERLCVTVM
# Outline: as §1
# [16] = molecular target: T10, ETV2 (Homo sapiens, UniProt O00321 1-342); settings: protein: recombinant; tags: N-terminal GST; dsDNA, one strand shown
# T10 sequence: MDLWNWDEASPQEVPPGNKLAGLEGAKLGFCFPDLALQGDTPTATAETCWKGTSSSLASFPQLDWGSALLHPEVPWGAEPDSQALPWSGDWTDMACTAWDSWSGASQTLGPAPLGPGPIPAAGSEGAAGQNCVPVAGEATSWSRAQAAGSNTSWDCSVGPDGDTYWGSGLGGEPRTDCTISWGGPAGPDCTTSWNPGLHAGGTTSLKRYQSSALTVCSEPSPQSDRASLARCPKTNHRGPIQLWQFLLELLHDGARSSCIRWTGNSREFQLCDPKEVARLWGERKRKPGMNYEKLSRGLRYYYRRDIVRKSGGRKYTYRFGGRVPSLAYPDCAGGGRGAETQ
# Outline: as §1
# [17] = molecular target: T11, ELF3 (Homo sapiens, UniProt P78545 1-371); settings: protein: recombinant; tags: N-terminal GST; dsDNA, one strand shown
# T11 sequence: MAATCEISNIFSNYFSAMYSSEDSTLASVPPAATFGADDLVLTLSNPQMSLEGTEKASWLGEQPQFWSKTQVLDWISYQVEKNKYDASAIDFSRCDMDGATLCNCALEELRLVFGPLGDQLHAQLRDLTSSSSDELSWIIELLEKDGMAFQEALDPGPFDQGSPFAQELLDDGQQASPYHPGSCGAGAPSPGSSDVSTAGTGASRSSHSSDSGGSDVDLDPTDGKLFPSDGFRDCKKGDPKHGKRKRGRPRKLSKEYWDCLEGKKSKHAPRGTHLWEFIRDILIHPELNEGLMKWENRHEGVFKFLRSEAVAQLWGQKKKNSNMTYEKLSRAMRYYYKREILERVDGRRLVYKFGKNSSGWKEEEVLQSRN
# Outline: as §1
# [18] = molecular target: CRX (Homo sapiens, UniProt O43186 1-299); settings: protein: recombinant; tags: N-terminal GST; dsDNA, one strand shown
# Sequence of CRX (O43186 whole entry): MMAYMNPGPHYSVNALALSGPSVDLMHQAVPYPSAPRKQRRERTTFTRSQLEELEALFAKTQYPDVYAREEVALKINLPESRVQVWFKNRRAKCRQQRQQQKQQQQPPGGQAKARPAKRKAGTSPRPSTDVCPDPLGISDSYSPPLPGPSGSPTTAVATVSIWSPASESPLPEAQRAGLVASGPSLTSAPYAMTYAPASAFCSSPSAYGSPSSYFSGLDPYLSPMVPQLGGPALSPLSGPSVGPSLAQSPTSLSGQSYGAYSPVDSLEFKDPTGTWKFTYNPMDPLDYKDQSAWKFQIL
# Outline: as §1
# [19] = molecular target: ETV1 (Homo sapiens, UniProt P50549 1-477); settings: protein: recombinant; tags: N-terminal GST; dsDNA, one strand shown
# Sequence of ETV1 (P50549 whole entry): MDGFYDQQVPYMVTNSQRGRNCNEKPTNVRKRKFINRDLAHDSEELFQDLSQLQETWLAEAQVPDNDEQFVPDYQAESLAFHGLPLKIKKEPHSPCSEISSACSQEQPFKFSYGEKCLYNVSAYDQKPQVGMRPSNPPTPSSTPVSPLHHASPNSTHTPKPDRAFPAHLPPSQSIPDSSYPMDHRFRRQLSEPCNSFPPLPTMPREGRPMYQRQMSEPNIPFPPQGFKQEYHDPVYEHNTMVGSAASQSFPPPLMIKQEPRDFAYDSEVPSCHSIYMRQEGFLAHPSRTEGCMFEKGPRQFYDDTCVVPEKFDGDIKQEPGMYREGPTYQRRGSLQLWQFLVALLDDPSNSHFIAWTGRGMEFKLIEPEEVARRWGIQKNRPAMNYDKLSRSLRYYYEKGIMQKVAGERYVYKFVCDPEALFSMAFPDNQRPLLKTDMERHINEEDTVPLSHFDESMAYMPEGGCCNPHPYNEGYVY
# Outline: as §1
sequence,measurement,setting,value
ACGATT,binding signal,[1],"1.44 fold enrichment (6-mer frequency, TF over GST control)"
same,binding signal,[2],"1.31 fold enrichment (6-mer frequency, TF over GST control)"
same,binding signal,[3],"1.29 fold enrichment (6-mer frequency, TF over GST control)"
same,binding signal,[4],"1.34 fold enrichment (6-mer frequency, TF over GST control)"
same,binding signal,[5],"1.32 fold enrichment (6-mer frequency, TF over GST control)"
same,binding signal,[6],"1.32 fold enrichment (6-mer frequency, TF over GST control)"
same,binding signal,[7],"1.31 fold enrichment (6-mer frequency, TF over GST control)"
same,binding signal,[8],"1.3 fold enrichment (6-mer frequency, TF over GST control)"
same,binding signal,[9],"1.38 fold enrichment (6-mer frequency, TF over GST control)"
same,binding signal,[10],"1.28 fold enrichment (6-mer frequency, TF over GST control)"
same,binding signal,[11],"1.36 fold enrichment (6-mer frequency, TF over GST control)"
same,binding signal,[12],"1.69 fold enrichment (6-mer frequency, TF over GST control)"
same,binding signal,[13],"1.39 fold enrichment (6-mer frequency, TF over GST control)"
same,binding signal,[14],"1.39 fold enrichment (6-mer frequency, TF over GST control)"
same,binding signal,[15],"1.43 fold enrichment (6-mer frequency, TF over GST control)"
same,binding signal,[16],"1.24 fold enrichment (6-mer frequency, TF over GST control)"
same,binding signal,[17],"1.31 fold enrichment (6-mer frequency, TF over GST control)"
same,binding signal,[18],"1.99 fold enrichment (6-mer frequency, TF over GST control)"
same,binding signal,[19],"1.31 fold enrichment (6-mer frequency, TF over GST control)"
